TDP1 inh: TDP1 (human) enzyme inhibition | Q9NUW8 | Potency, µM (doses to about 130 µM), for the others: at the highest dose activity change, negative = inhibition, most hits filed as inhibitors | AID 485290 | recombinant TDP1, AlphaScreen DNA substrate cleavage | 350,000 tested, 0.28% active; further: nearly all actives have a fitted effect of over 40% in size
Target sequence (Q9NUW8 whole entry, looked up): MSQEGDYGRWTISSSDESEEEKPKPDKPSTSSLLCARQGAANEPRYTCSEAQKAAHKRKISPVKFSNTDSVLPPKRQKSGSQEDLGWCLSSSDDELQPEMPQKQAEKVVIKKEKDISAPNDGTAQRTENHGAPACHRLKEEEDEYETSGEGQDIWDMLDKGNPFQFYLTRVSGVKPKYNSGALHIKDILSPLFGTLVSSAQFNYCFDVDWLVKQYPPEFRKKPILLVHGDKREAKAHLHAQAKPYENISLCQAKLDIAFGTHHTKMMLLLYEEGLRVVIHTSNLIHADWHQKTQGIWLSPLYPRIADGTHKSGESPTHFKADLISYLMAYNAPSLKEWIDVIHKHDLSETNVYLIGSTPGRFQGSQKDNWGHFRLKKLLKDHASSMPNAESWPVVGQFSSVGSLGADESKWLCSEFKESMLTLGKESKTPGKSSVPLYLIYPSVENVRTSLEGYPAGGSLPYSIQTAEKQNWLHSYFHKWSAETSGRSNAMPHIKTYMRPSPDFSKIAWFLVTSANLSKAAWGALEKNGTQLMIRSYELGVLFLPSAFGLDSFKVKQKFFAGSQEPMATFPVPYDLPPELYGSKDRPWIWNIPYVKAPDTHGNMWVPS
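Steps: enzyme plus compound, 15 min RT; add biotin/phosphotyrosine-FITC oligonucleotide (15 nM final), react 5 min; add donor/acceptor beads (10 ug/ml final), 10 min; read AlphaScreen. Tdp1 at 1 nM final.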
GCN5L2 inh: inhibitors of human GCN5L2 histone acetyltransferase. AID 504327. GCN5L2 HAT assay, ThioGlo1 CoA-SH fluorescence. Potency, µM (titrated, usually from 58.9 µM), for the others: top-dose activity change, negative = inhibition, actives largely listed as inhibitors. 390,000 tested, 0.21% active
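Titration-based screen in which CoA formation is detected via maleimide probe ThioGlo1 (50uM) turning fluorescent on thiol reaction; substrates H3(1-25) 75uM and acetyl-CoA 70uM, GCN5L2 20nM, 20 min incubation at room temperature.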
TDP1 cell CPT: DT40-hTDP1 cell growth loss with CPT; Potency, µM (series often up to 46.2 µM), for inactives: top-dose activity change, negative = growth inhibition, usual class: inhibitors; chicken DT40 Tdp1-/-;hTDP1 cells + 20 nM CPT, ATP luminescence, 48 h; 420,000 tested, 12% active; AID 686979; further: nearly all actives have a fitted effect of over 55% in size
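Chicken DT40 Tdp1-/- cells stably complemented with human TDP1 were seeded at 400 cells/well in medium containing 20 nM camptothecin, exposed to pin-transferred compounds, and grown at 37 °C for at least 48 hr. Viability was read as ATP luminescence.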
VDR inhibitor: inhibitors of human vitamin D receptor; VDR-SRC2-3 peptide fluorescence polarization, 2 h; Potency, µM, for the others: max response, negative = inhibition, usual class: inhibitors; 400,000 tested, 0.93% active
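Measured by FP: displacement of SRC2-3 coactivator peptide from VDR by library compounds, following a two-hour ambient incubation.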
PLK1 PBD block: blocks phosphopeptide binding to human PLK1 polo-box domain | 360,000 tested, 2.8% active | AID 720504 | Potency, µM, inactives show max response, negative = inhibition, hits mostly inhibitors | P53350 | Plk1 PBD binding of FITC phosphopeptide, fluorescence polarization; further: series mostly up to about 57 µM; nearly all actives have a fitted effect of over 65% in size
TDP1 cell noCPT: qHTS for Inhibitors of human tyrosyl-DNA phosphodiesterase 1 (TDP1): qHTS in cells in absence of CPT. Potency, µM (highest dose often 46.2 µM), inactives show at the highest dose activity change, negative = growth inhibition, hits mostly inhibitors. 420,000 tested, 15% active. DT40 Tdp1-/- hTDP1 cells, no CPT, ATP luminescence, 48 h; further: nearly all actives have a fitted effect of over 55% in size
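Readout: luminescence from CellTiter-Glo after 30 min in the dark at RT. Cells: DT40 Tdp1-/- with stable hTDP1, 400/well. Exposure: compounds alone, ≥48 hr, 37 °C.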
Starred values were filed as active, the others as inactive; [ ] = remark or other dose. Most compounds without a hit are left out; they make up all but 18% or so of the library. The call rests on the fitted dose curve; in most records, active means well fitted curve in the direction sought with a large enough effect; inconclusive means small, poorly fitted or top-dose-only effect, or another doubt; inactive means no such curve, though single readings can be large; an effect the other way counts as inactive or inconclusive. On the % scale 0 is the no-effect control and ±100 the full control effect; potency means the concentration at half of the fitted maximal effect.

Results for O=C(O)C1CCN(S(=O)(=O)c2ccc3[nH]ccc3c2)CC1 ?
TDP1 cell CPT: 10%; PLK1 PBD block: -4%; TDP1 cell noCPT: -4%

Results for O=c1[nH]c(-c2ccccc2O)nc2ccccc12 ?
TDP1 inh: 4%; TDP1 cell CPT: 5%[9.04 µM]; VDR inhibitor: -5%; TDP1 cell noCPT: -13%[9.04 µM]

How did COc1ccc(-n2nc3c(N4CCC(C(=O)NCCc5ccccc5)CC4)nnc(C)c3c2C)cc1 do in these assays?
TDP1 inh: 0%; GCN5L2 inh: -3%; TDP1 cell CPT: inconclusive; VDR inhibitor: 18%; TDP1 cell noCPT: inconclusive

What do the screens show for `COc1ccc(S(=O)(=O)c2c(O)c3ccc(C(=O)NCc4ccccc4)cc3[nH]c2=O)cc1`?
TDP1 inh: -3%; GCN5L2 inh: 0%; TDP1 cell CPT: 18%; VDR inhibitor: 3%; TDP1 cell noCPT: -5%

What do the screens show for `Cc1ccccc1-c1nnn(CC(=O)N(C)CC(=O)Nc2ccccc2C(F)(F)F)n1`?
TDP1 inh: -7%; GCN5L2 inh: -6%; TDP1 cell CPT: -2%; VDR inhibitor: -8%; PLK1 PBD block: 4%; TDP1 cell noCPT: -28%

Results for CC12CCC(C(=O)N(Cc3ccccc3)Cc3ccccc3)(OC1=O)C2(C)C (stereo unspecified) ?
TDP1 inh: 2%; GCN5L2 inh: -28%; TDP1 cell CPT: 18µM*; VDR inhibitor: 4%; PLK1 PBD block: -10%; TDP1 cell noCPT: inconclusive

How did Cc1ccc(NC(=O)CN(C)C(=O)/C=C/c2cccs2)cc1 do in these assays?
TDP1 inh: 3%; GCN5L2 inh: -6%; TDP1 cell CPT: -23%; VDR inhibitor: 13%; PLK1 PBD block: -2%; TDP1 cell noCPT: -13%

What do the screens show for `COC(=O)[C@]1(CC(C)C)N[C@H](c2ccc(-c3ccc(Cl)c(Cl)c3)cc2)[C@@H]2C(=O)N(C)C(=O)[C@@H]21`?
TDP1 inh: -1%; GCN5L2 inh: -14%; TDP1 cell CPT: inconclusive; VDR inhibitor: -8%; PLK1 PBD block: 2%; TDP1 cell noCPT: 18µM*

How did Cc1cc(Nc2cccc([N+](=O)[O-])c2)c2ccccc2n1 do in these assays?
TDP1 inh: -4%; GCN5L2 inh: 1%; TDP1 cell CPT: inconclusive; VDR inhibitor: -1%; PLK1 PBD block: -7%; TDP1 cell noCPT: inconclusive

Results for CCN(Cc1ccccc1)Cc1c(O)ccc2c(=O)c(-c3ccccc3OC)c(C(F)(F)F)oc12 ?
GCN5L2 inh: -4%; TDP1 cell CPT: inconclusive; VDR inhibitor: 3%; TDP1 cell noCPT: 26µM*

What do the screens show for `Cc1ccc(NC(=O)Cc2cc(C(=O)O)c3ccccc3n2)c(C)c1`?
TDP1 inh: 0%; GCN5L2 inh: -4%; TDP1 cell CPT: 15µM*; VDR inhibitor: -15%; PLK1 PBD block: -10%; TDP1 cell noCPT: 21µM*

What do the screens show for `N#Cc1ccc(CN2CCC3(CC2)CCN(C(=O)c2ccco2)CC3)cc1`?
GCN5L2 inh: -7%; TDP1 cell CPT: 1%; VDR inhibitor: 2%; TDP1 cell noCPT: inconclusive

Results for O=C1NN(C(=O)Nc2ccc(Br)cc2)C(c2ccccc2)C1c1ccccc1 (stereo unspecified) ?
TDP1 inh: 22%; GCN5L2 inh: -18%; VDR inhibitor: -17%

How did COc1ccc(CNC(=O)Nc2cccc3ccccc23)cc1 do in these assays?
TDP1 inh: 1%; GCN5L2 inh: -6%[0.501 µM]; TDP1 cell CPT: -13%; VDR inhibitor: -7%; PLK1 PBD block: -4%; TDP1 cell noCPT: 1%

What do the screens show for `CCOC(=O)N1CCN(C(=O)c2ccc(CSc3ccc(Cl)cc3)cc2)CC1`?
TDP1 inh: -5%; GCN5L2 inh: -22%; TDP1 cell CPT: inconclusive; VDR inhibitor: -7%; PLK1 PBD block: 27µM*; TDP1 cell noCPT: 7.3µM*
